We go through 32 compounds from PubChem BioAssay (NCATS).

Records with an inconclusive call do not appear. Activity calls are given as the source filed them. Calls follow the shape of the dose curve; as a rule, active = well fitted curve in the direction sought with a large enough effect; inconclusive = small, poorly fitted or top-dose-only effect, or another doubt; inactive = no such curve, though single readings can be large or run the other way.
Potency is read from the fitted curve at half-maximal effect.

The experiment in a line: qHTS for differential inhibitors of proliferation of Plasmodium falciparum line 3D7 (AID 1876).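 As to activity, negative = inhibition: parasite growth measured after three days of culture; 0% = vehicle wells and -100% = reference inhibitor wells.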 The note with it: P. falciparum 3D7 proliferation inhibition; series mostly up to 28.7 µM; activity, negative = inhibition: at the top concentration. In general terms: In qHTS, concentration-response curves come from the screen itself.
Turning to `O=C(O)/C(=C/c1c(C(=O)O)[nH]c2cc(Cl)cc(Cl)c12)c1ccccc1`, the “activity, negative = inhibition” value was -8.29% (inactive).

In the case of `CC1=C(/C=C/C(C)=C/C=C/C(C)=C\C(=O)O)C(C)(C)CCC1`, the Potency was 14.1 µM (active).

Consider `O=C(O)CCC(=O)N1CCCC1C(=O)O` (configuration not stated), for which the “activity, negative = inhibition” value was -5.72% (inactive).

On to `N=C(N)c1ccccc1`, for which the “activity, negative = inhibition” value was -1.8% (inactive).

Regarding `Cc1nc(N=Nc2ccc(S(=O)(=O)O)cc2S(=O)(=O)O)c(COP(=O)(O)O)c(C=O)c1O`, the “activity, negative = inhibition” value is -11.4% (inactive).

Regarding `N=S(=O)(O)Cc1noc2ccccc12`, the “activity, negative = inhibition” value is -1.88% (inactive).

As for `O=[N+]([O-])c1cccc2cn[nH]c12`, the “activity, negative = inhibition” value was 9.52% (inactive).

Regarding `C[C@@H](NCCc1ccc(O)cc1)[C@@H](O)c1ccc(O)cc1`, the “activity, negative = inhibition” value was 2.24% (inactive).

On to `CC[N+](CC)(CC)CC(=O)Nc1c(C)cccc1C`, for which the “activity, negative = inhibition” value is 4.57% (inactive).

Regarding `O=C(O)c1cc2cc(F)ccc2[nH]1`, the “activity, negative = inhibition” value is -1.24% (inactive).

With `O=C(O)C1=CCCNC1`, the “activity, negative = inhibition” value is 4.8% (inactive).

In the case of `CNc1cc(NS(=O)(=O)c2ccc(N)cc2)nc(NC)n1`, the “activity, negative = inhibition” value is -4.29% (inactive).

With `CN1C2CCC1CC(OC(c1ccccc1)c1ccccc1)C2` (configuration not stated), the Potency is 7.08 µM (active).

With `NC/C=C\C(=O)O`, the “activity, negative = inhibition” value was 4.28% (inactive).

Turning to `CN1CCN(c2nc3cc(C(F)(F)F)ccc3n3cccc23)CC1`, the Potency was 7.94 µM (active).

For `CCSC(=N)N`, the “activity, negative = inhibition” value is 0.551% (inactive).

Consider `Nc1ccc(-c2nc3ccc(-c4nc5ccc(N)cc5[nH]4)cc3[nH]2)cc1`, for which the Potency was 0.355 µM (active).

As for `O=C(O)c1cccnc1C(=O)O`, the “activity, negative = inhibition” value was -2.67% (inactive).

Take `c1ccc(CN2CCC3(CCCc4ccccc43)CC2)cc1`: the Potency was 10 µM (active).

Consider `NS(=O)(=O)c1cccc2c1c([N+](=O)[O-])cc1nc(O)c(O)nc12`, for which the “activity, negative = inhibition” value was -1.64% (inactive).

With `Cc1nc(N=Nc2ccc(C(=O)O)cc2)c(COP(=O)(O)O)c(C=O)c1O`, the “activity, negative = inhibition” value was -2.17% (inactive).

`N[C@@H](CCC(=O)N[C@H](CSN=O)C(=O)NCC(=O)O)C(=O)O`: the “activity, negative = inhibition” value is 5.84% (inactive).

As to `CCCCCCC/C=C\CCCCCCCCC(=O)O`, the “activity, negative = inhibition” value is -10.5% (inactive).

As for `NCCCCN=C(N)N`, the “activity, negative = inhibition” value is 2.54% (inactive).

Regarding `Cc1cc2c(cc1Cl)N(C(=O)Nc1ccnc3ccccc13)CC2`, the “activity, negative = inhibition” value is -1.62% (inactive).

On to `CC(=O)NNC(=O)N1Cc2ccccc2Oc2ccc(Cl)cc21`, for which the “activity, negative = inhibition” value was -3.04% (inactive).

As for `CCCCCCCCCCCCCCC[C@H](O)[C@H](N)CO`, the “activity, negative = inhibition” value is 5.27% (inactive).

As to `Cn1c(=O)[nH]c2ncn(C)c2c1=O`, the “activity, negative = inhibition” value was -8.11% (inactive).

As to `O=c1[nH]ccc2c(O)cccc12`, the “activity, negative = inhibition” value is -2.32% (inactive).

With `O=c1onc2n1-c1cc(Br)ccc1OC2`, the “activity, negative = inhibition” value is 4.23% (inactive).

Take `CSC(=N)N`: the “activity, negative = inhibition” value is -3.33% (inactive).

As to `O=C(O)C1=CCCN(CCON=C(c2ccccc2)c2ccccc2)C1`, the “activity, negative = inhibition” value was -10.7% (inactive).
